This passage reports AC50 and outcome results from PubChem BioAssay (EPA / NIEHS).

Read-out in assay [1]: solute carrier (SLCO1B1), SLCO1B1 (gene 10599)
Nature of the assay: LTEA_HepaRG_SLCO1B1: Life Technologies and Expression Analysis (LTEA) Assay for solute carrier (SLCO1B1) using HepaRG (AID 2283530). As to conditions: mRNA level, 48 h; actives raise or lower the signal. The method in brief: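 Differentiated human HepaRG cells, plated 48 h, switched to serum-free induction medium and exposed in duplicate for 48 h to 8 half-log concentrations (top 100 uM) in 0.5% DMSO. SLCO1B1 mRNA by TaqMan qRT-PCR, normalized to ACTB/GAPDH/POLR2A.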

Read-out in assay [2]: sulfotransferase 2A1 (SULT2A1), SULT2A1 (gene 6822)
As to the kind of experiment: LTEA_HepaRG_SULT2A1: Life Technologies and Expression Analysis (LTEA) Assay for sulfotransferase 2A1 (SULT2A1) using HepaRG (AID 2283531). As to conditions: mRNA level, 48 h; actives raise or lower the signal. The method in brief:
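Differentiated human HepaRG cells in serum-free induction medium were exposed for 48 h to eight half-log concentrations (top 100 uM, 0.5% DMSO). SULT2A1 mRNA was measured by qRT-PCR, normalized to ACTB, GAPDH and POLR2A, and fitted bidirectionally against DMSO.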

Read-out in assay [3]: Transforming Growth Factor (TGFA), TGFA (gene 7039)
As to the kind of experiment: LTEA_HepaRG_TGFA: Life Technologies and Expression Analysis (LTEA) Assay for Transforming Growth Factor (TGFA) using HepaRG (AID 2283532). To be noted: mRNA level, 48 h; actives raise or lower the signal. A digest of the protocol:
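Differentiated HepaRG cells exposed 48 hours in serum-free induction medium, 0.5% DMSO vehicle, 8-point half-log series from 100 uM, in duplicate. TGFA mRNA by TaqMan qRT-PCR, normalised to ACTB, GAPDH, POLR2A; bidirectional fit versus DMSO.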

Read-out in assay [4]: Transforming Growth Factor (TGFB1), TGFB1 (gene 7040)
Nature of the assay: LTEA_HepaRG_TGFB1: Life Technologies and Expression Analysis (LTEA) Assay for Transforming Growth Factor (TGFB1) Transporter using HepaRG (AID 2283533). As to conditions: mRNA level, 48 h; actives raise or lower the signal. A digest of the protocol: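 Differentiated human HepaRG cells in serum-free induction medium were exposed in duplicate for 48 h to eight concentrations (top 100 uM, half-log steps, 0.5% DMSO). TGFB1 mRNA was quantified by qRT-PCR, normalized to ACTB, GAPDH, POLR2A, and fitted bidirectionally against DMSO.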

Read-out in assay [5]: TIMP1, TIMP1 (gene 7076)
As to the kind of experiment: LTEA_HepaRG_TIMP1: Life Technologies and Expression Analysis (LTEA) Assay for TIMP1 using HepaRG (AID 2283534). To be noted: mRNA level, 48 h; actives raise or lower the signal. A digest of the protocol:
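Differentiated human HepaRG cells in serum-free induction medium were exposed 48 h to chemicals (8 half-log concentrations, top 100 uM, 0.5% DMSO). TIMP1 mRNA was quantified by TaqMan qRT-PCR, normalized to ACTB/GAPDH/POLR2A; bidirectional fit versus DMSO.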

Read-out in assay [6]: Tumor necrosis factor receptor 1 (TNFRSF1A), TNFRSF1A (gene 7132)
As to the kind of experiment: LTEA_HepaRG_TNFRSF1A: Life Technologies and Expression Analysis (LTEA) Assay for Tumor necrosis factor receptor 1 (TNFRSF1A) using HepaRG (AID 2283535). To be noted: mRNA level, 48 h; actives raise or lower the signal. The method in brief: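 Differentiated human HepaRG cells were exposed in duplicate for 48 h in serum-free induction medium to eight concentrations (top 100 uM, half-log steps, 0.5% DMSO). TNFRSF1A mRNA was quantified by qRT-PCR, normalized to ACTB, GAPDH and POLR2A, then fitted bidirectionally against DMSO.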

Read-out in assay [7]: Thyroid Hormone Responsive (THRSP), THRSP (gene 7069)
As to the kind of experiment: LTEA_HepaRG_THRSP: Life Technologies and Expression Analysis (LTEA) Assay for Thyroid Hormone Responsive (THRSP) using HepaRG (AID 2283536). As to conditions: mRNA level, 48 h; actives raise or lower the signal. The method in brief:
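Differentiated HepaRG cells treated 48 h in serum-free induction medium with 8 half-log concentrations up to 100 uM (0.5% DMSO), duplicates. THRSP mRNA by TaqMan qRT-PCR normalised to ACTB, GAPDH, POLR2A; bidirectional fit versus DMSO.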

Read-out in assay [8]: Cellular tumor antigen p53 (Homo sapiens) (UniProt P04637)
As to the kind of experiment: LTEA_HepaRG_TP53: Life Technologies and Expression Analysis (LTEA) Assay for Tumor Protein P53 (TP53) using HepaRG (AID 2283537). To be noted: mRNA level, 48 h; actives raise or lower the signal. A digest of the protocol:
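Read-out is TP53 transcript level by microfluidic qRT-PCR, normalised to three housekeeping genes and fitted bidirectionally against DMSO. Human HepaRG cells received compounds for 48 h, highest concentration 100 uM.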

Read-out in assay [9]: UDP glucuronosyltransferase (UGT1A1), UGT1A1 (gene 54658)
Nature of the assay: LTEA_HepaRG_UGT1A1: Life Technologies and Expression Analysis (LTEA) Assay for UDP glucuronosyltransferase (UGT1A1) using HepaRG (AID 2283538). As to conditions: mRNA level, 48 h; actives raise or lower the signal. The method in brief: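 HepaRG cells, 0.5% DMSO vehicle, 48 h exposure in serum-free induction medium to 8-point half-log series topping at 100 uM, in duplicate. UGT1A1 mRNA by Fluidigm qRT-PCR, normalized to ACTB/GAPDH/POLR2A; bidirectional fit versus DMSO.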

Read-out in assay [10]: X-box binding protein 1 (XBP1), XBP1 (gene 7494)
Nature of the assay: LTEA_HepaRG_XBP1: Life Technologies and Expression Analysis (LTEA) Assay for X-box binding protein 1 (XBP1) using HepaRG (AID 2283540). As to conditions: mRNA level, 48 h; actives raise or lower the signal. The method in brief:
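Differentiated human HepaRG cells in serum-free induction medium were exposed in duplicate for 48 h to eight half-log concentrations up to 100 uM in 0.5% DMSO. XBP1 mRNA was quantified by qRT-PCR, normalised to ACTB, GAPDH and POLR2A, with bidirectional fitting against DMSO.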

Assay [11] can be described thus: LTEA_HepaRG_LDH_cytotoxicity: Cytotoxicity Assessment in the Life Technologies and Expression Analysis (LTEA) Assay (AID 2283563; active = hit-call score of the fitted dose curve at least 0.9, where 1 is the maximum;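 as to AC50: LDH activity released into spent culture medium as a marker of cell death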). A digest of the protocol:
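Differentiated human HepaRG cells, plated 48 h beforehand, were switched to serum-free induction medium and exposed for 48 h to eight half-log concentrations (top 100 uM) in 0.5% DMSO. LDH was measured in spent medium; activity was fitted relative to DMSO vehicle.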

Assay [12] deals with Cellular tumor antigen p53 (Homo sapiens) (UniProt P04637). Nature of the assay: TOX21_p53_BLA_p2_ratio: Tox21 HCT-116 p53 Agonism Beta-lactamase Assay, Ratio, Phase 2 (AID 2283592; active = hit-call score of the fitted dose curve at least 0.9, where 1 is the maximum). The method in brief:
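HCT116 cells carrying a p53-responsive beta-lactamase reporter were plated, incubated 5 h at 37C, then dosed with compounds in DMSO (217-fold dilution) for 16 h. CCF4-AM substrate was added for 2 h at room temperature; the 460/530 nm emission ratio gave gain-of-signal activity relative to DMSO.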

Assay [13] can be described thus: TOX21_p53_BLA_p3_viability: Viability Assessment in the Tox21 HCT-116 p53 Agonism Beta-lactamase Assay, Phase 3 (AID 2283593; active = hit-call score of the fitted dose curve at least 0.9, where 1 is the maximum;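 also: cells exposed to compound for 16 h before reading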). The method in brief:
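HCT116 cells, 4000/well, dosed 5 h after plating by pin transfer (217-fold dilution from DMSO stock) and incubated 16 h at 37C, 5% CO2. Viability read as ATP luminescence with CellTiter-Glo after 30 min at room temperature.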

For assay [14], the target named is Cellular tumor antigen p53 (Homo sapiens) (UniProt P04637). Nature of the assay: TOX21_p53_BLA_p3_ratio: Tox21 HCT-116 p53 Agonism Beta-lactamase Assay, Ratio, Phase 3 (AID 2283596; active = hit-call score of the fitted dose curve at least 0.9, where 1 is the maximum). The method in brief:
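HCT116 p53-bla cells (4000/well) given compound in DMSO (217-fold dilution) after 5 h, incubated 16 h at 37C. CCF4-AM substrate 2 h at room temperature; 460/530 nm emission ratio, gain fitted against DMSO.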

The nature of assay [15]: TOX21_p53_BLA_p4_viability: Viability Assessment in the Tox21 HCT-116 p53 Agonism Beta-lactamase Assay, Phase 4 (AID 2283597; active = hit-call score of the fitted dose curve at least 0.9, where 1 is the maximum;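 also: hits lower the luminescence signal meaning cytotoxicity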). A digest of the protocol:
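HCT116 p53-bla cells (4000/well) rested 5 h at 37C, then received compounds in DMSO (217-fold dilution) for 16 h at 37C, 5% CO2. CellTiter-Glo was added after the CCF4-AM read, and luminescence was read after 30 min at room temperature.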

Assay [16] has as its target Cellular tumor antigen p53 (Homo sapiens) (UniProt P04637). Nature of the assay: TOX21_p53_BLA_p5_ratio: Tox21 HCT-116 p53 Agonism Beta-lactamase Assay, Ratio, Phase 5 (AID 2283599; active = hit-call score of the fitted dose curve at least 0.9, where 1 is the maximum). A digest of the protocol: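 HCT-116 p53-bla cells (4000/well) plated 5 h, dosed with compound (217-fold DMSO dilution) for 16 h at 37 C; CCF4-AM substrate 2 h at room temperature. Activity is the 460/530 nm emission ratio (405 nm excitation), fitted in gain-of-signal direction versus DMSO.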

The target is the same in assay [17]. As to the kind of experiment: TOX21_p53_BLA_p4_ratio: Tox21 HCT-116 p53 Agonism Beta-lactamase Assay, Ratio, Phase 4 (AID 2283601; active = hit-call score of the fitted dose curve at least 0.9, where 1 is the maximum). A digest of the protocol: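 HCT-116 p53 beta-lactamase reporter cells (4000/well) preincubated 5 h, then compound (217-fold dilution of DMSO stock) for 16 h at 37C. CCF4-AM substrate added 2 h at room temperature; 460/530 nm emission ratio fitted upward versus DMSO.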

Read-out in assay [18]: UDP glucuronosyltransferase (UGT1A6), UGT1A6 (gene 54578)
As to the kind of experiment: LTEA_HepaRG_UGT1A6: Life Technologies and Expression Analysis (LTEA) Assay for UDP glucuronosyltransferase (UGT1A6) using HepaRG (AID 2283539). As to conditions: mRNA level, 48 h; actives raise or lower the signal. The method in brief: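 Human HepaRG cells were dosed for 48 h in serum-free induction medium with 0.5% DMSO vehicle, eight-point half-log series from 100 uM, in duplicate. UGT1A6 mRNA was measured by qRT-PCR, normalized to ACTB, GAPDH, POLR2A, and fitted bidirectionally against DMSO.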

Inconclusive results are not listed. Active and inactive are the calls of the source. The calls were made as follows, unless noted: active = hit-call score of the fitted dose curve at least 0.9, where 1 is the maximum; inactive = score below 0.9.

Cellular tumor antigen p53 (Homo sapiens), sequence (P04637 whole entry, looked up): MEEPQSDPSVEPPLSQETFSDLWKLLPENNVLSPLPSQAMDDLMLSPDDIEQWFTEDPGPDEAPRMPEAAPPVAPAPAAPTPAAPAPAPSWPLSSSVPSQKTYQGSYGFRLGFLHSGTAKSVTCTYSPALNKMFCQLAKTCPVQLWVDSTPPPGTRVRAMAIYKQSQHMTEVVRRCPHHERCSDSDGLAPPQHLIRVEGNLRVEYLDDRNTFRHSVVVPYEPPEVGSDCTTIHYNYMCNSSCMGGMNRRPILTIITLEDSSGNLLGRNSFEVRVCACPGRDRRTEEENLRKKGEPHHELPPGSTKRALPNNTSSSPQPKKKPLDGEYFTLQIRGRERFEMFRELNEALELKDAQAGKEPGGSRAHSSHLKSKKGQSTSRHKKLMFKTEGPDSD

One may read the AC50 as the concentration at which the activity in the assay is half-maximal. Take `O=C(Nc1ccccc1)Nc1cnns1`: the AC50 was 74.2 µM (active) in assay [1]; 50 µM (active) in assay [2]; 73.5 µM (active) in [7]; 87.2 µM (active) in [9]; 50 µM (active) in assay [10]; 77.2 µM (active) in assay [11]. For the same compound, the values for the half-maximal activity concentration (AC50) in assay [12] and in assay [17] were 64.1 µM (active) and 52.9 µM (active), respectively. The compound was called inactive in [3], in assay [4], in [5], in assay [6], in assay [8] and in [13]. Further, the outcome in [14], in assay [15] and in assay [16] was inactive.

Take `C#CCN1C(=O)COc2cc(F)c(N3C(=O)C4=C(CCCC4)C3=O)cc21`: the outcome in assay [1], in assay [2], in [3], in assay [4], in assay [5] and in assay [6] was inactive. Also, the compound was classed as inactive in [7], in [18], in assay [10] and in assay [11]. Also, the concentration at half-maximal activity (AC50) in assay [9] was 1.95 µM (active).

In the case of `CC(C)OC(=O)Nc1cccc(Cl)c1`, the call in assay [1], in assay [2], in [3], in [4], in assay [5] and in assay [7] was inactive. Further, the outcome in [8], in [9], in assay [10], in [11], in [12] and in assay [13] was inactive. Besides, the outcome in assay [14], in assay [15], in assay [16] and in assay [17] was inactive. Moreover, in [6], the concentration at half-maximal activity (AC50) is 50 µM (active).
